# In PMC7862700, “An all-to-all approach to the identification of sequence-specific readers for epigenetic DNA modifications on cytosine”:
# How the values were obtained:
# Experiment in all cases: DAPPL (digital affinity profiling via proximity ligation, sequencing); 10 mM Tris-HCl pH 7.5, 50 mM NaCl, 1 mM DTT, 4% glycerol, room temperature, 30 min; GST-TFs on glutathione beads, 16-mer random dsDNA library, 0.1% formaldehyde crosslink after washing; high values mean tight binding
# FEV = molecular target: T1, FEV (Homo sapiens, UniProt Q99581 1-238); details: protein: recombinant; tags: N-terminal GST; dsDNA, one strand shown
# T1 sequence: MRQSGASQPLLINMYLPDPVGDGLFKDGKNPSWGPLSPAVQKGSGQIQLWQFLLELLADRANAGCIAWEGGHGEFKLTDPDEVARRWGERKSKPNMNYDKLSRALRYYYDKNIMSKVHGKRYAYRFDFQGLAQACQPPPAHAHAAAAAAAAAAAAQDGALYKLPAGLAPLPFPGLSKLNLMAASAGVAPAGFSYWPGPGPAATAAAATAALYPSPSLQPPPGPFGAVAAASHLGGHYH
# Outline: (§1)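 Beads coated with glutathione captured GST-fused human transcription factors that had been expressed in yeast, and the factors were then given DNA barcodes and pooled with a tag-only sample. The pools were incubated with 200 nmole of a random double-stranded 16-mer DNA library in Tris/NaCl/DTT/glycerol buffer for 30 min at room temperature, washed, crosslinked with 0.1% formaldehyde and proximity-ligated with BsaI/T4 ligase at 37 °C for 1 h. PCR amplification and Illumina NextSeq500 sequencing came last. Binding signal is each hexamer's read frequency for a factor divided by its frequency for the tag-only sample.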
# ETV5 = ETV5 (Homo sapiens, UniProt P41161 1-510); details: protein: recombinant; tags: N-terminal GST; dsDNA, one strand shown
# ETV5, sequence (P41161 whole entry): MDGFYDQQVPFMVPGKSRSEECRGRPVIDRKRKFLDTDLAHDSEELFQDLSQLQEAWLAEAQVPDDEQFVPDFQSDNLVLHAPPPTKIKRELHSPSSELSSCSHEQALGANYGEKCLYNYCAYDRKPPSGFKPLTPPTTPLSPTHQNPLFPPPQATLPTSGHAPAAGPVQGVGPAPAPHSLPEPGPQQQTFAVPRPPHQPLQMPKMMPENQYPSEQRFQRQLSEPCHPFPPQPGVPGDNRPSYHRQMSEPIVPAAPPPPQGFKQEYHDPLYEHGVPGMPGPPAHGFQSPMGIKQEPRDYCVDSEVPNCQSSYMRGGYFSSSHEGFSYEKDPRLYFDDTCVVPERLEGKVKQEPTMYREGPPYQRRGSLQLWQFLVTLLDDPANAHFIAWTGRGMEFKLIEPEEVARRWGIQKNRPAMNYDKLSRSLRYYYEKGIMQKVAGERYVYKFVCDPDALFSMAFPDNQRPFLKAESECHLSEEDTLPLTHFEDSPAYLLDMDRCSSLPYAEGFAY
# Outline: as §1
# HSF1 = HSF1 (Homo sapiens, UniProt Q00613 1-529); details: protein: recombinant; tags: N-terminal GST; chain copies: 3; dsDNA, one strand shown
# HSF1, sequence (Q00613 whole entry): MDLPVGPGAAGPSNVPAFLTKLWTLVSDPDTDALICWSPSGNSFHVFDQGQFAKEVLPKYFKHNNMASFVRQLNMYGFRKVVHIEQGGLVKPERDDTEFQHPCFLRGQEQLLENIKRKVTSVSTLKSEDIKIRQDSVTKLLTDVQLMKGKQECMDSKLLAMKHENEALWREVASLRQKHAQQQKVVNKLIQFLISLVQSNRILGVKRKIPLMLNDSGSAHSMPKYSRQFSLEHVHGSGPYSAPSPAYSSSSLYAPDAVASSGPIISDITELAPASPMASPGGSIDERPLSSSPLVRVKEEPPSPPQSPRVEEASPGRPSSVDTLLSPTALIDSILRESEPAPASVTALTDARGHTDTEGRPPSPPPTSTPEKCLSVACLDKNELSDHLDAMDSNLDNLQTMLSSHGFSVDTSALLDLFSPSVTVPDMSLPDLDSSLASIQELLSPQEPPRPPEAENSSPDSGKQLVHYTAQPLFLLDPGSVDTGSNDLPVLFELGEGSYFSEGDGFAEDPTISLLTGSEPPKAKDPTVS
# Outline: as §1
# SPIC = molecular target: T2, SPIC (Homo sapiens, UniProt Q8N5J4 1-248); details: protein: recombinant; tags: N-terminal GST; dsDNA, one strand shown
# T2 sequence: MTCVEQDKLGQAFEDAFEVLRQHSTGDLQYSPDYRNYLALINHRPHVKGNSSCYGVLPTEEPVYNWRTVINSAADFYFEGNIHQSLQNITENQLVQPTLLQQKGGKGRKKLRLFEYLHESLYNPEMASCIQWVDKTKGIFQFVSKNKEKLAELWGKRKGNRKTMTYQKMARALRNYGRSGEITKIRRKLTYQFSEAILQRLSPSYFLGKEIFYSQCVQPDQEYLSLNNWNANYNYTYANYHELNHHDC
# Outline: as §1
# ELF4 = ELF4 (Homo sapiens, UniProt Q99607 1-663); details: protein: recombinant; tags: N-terminal GST; dsDNA, one strand shown
# ELF4, sequence (Q99607 whole entry): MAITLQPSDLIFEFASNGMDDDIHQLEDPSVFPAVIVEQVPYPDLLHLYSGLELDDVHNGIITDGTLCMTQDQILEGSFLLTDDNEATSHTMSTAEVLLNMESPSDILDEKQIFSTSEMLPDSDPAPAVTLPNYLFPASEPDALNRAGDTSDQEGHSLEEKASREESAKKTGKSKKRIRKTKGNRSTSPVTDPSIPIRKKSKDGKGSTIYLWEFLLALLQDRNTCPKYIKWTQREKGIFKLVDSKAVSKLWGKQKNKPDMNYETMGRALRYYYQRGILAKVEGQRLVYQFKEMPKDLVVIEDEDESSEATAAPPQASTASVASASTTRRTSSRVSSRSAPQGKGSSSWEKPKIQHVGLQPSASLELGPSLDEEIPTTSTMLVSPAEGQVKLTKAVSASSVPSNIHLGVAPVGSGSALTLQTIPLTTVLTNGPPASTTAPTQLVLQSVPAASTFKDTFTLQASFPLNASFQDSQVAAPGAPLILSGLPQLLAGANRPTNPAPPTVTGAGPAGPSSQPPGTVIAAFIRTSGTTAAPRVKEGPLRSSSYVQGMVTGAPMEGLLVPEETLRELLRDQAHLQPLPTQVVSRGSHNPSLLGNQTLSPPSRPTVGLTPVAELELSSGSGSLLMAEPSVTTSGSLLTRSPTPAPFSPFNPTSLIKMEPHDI
# Outline: as §1
# ELK4 = molecular target: T3, ELK4 (Homo sapiens, UniProt P28324-2 1-405); details: protein: recombinant; tags: N-terminal GST; dsDNA, one strand shown
# T3 sequence: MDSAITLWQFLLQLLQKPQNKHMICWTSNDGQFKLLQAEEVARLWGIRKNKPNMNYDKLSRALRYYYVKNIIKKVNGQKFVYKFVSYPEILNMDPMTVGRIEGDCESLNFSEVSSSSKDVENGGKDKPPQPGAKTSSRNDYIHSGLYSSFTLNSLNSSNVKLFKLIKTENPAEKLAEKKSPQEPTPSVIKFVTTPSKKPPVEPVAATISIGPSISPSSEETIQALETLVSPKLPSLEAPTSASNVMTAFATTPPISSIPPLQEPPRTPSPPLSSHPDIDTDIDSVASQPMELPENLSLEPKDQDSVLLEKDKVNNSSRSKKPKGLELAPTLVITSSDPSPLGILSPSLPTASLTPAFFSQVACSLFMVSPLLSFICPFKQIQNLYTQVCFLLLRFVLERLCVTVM
# Outline: as §1
# ETV2 = molecular target: T4, ETV2 (Homo sapiens, UniProt O00321 1-342); details: protein: recombinant; tags: N-terminal GST; dsDNA, one strand shown
# T4 sequence: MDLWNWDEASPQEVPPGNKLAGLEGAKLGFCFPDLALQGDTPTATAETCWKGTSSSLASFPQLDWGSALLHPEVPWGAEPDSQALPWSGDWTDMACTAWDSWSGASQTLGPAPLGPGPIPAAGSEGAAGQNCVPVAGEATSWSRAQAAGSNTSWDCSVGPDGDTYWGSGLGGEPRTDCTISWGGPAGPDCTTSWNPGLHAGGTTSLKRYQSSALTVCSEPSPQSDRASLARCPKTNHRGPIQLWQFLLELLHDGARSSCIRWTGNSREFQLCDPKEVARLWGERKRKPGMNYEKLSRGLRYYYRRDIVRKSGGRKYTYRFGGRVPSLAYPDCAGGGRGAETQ
# Outline: as §1
# ELF3 = molecular target: T5, ELF3 (Homo sapiens, UniProt P78545 1-371); details: protein: recombinant; tags: N-terminal GST; dsDNA, one strand shown
# T5 sequence: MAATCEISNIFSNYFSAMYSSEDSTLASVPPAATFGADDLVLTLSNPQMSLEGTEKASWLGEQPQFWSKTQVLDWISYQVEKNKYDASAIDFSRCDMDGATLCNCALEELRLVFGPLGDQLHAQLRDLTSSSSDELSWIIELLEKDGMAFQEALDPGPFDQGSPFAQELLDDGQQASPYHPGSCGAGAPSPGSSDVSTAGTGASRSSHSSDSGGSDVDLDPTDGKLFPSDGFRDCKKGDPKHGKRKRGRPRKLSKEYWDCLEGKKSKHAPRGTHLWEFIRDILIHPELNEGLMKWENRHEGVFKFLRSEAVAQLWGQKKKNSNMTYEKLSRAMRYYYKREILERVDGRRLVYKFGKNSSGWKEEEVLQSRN
# Outline: as §1
# CRX = CRX (Homo sapiens, UniProt O43186 1-299); details: protein: recombinant; tags: N-terminal GST; dsDNA, one strand shown
# CRX, sequence (O43186 whole entry): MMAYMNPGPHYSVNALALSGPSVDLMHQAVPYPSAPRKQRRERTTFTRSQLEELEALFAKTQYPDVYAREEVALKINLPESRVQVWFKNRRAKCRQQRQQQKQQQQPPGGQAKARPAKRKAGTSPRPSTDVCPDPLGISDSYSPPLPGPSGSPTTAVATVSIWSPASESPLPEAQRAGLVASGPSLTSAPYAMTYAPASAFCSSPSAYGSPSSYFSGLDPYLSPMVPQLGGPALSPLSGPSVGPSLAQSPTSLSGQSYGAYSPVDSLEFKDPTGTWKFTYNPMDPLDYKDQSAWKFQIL
# Outline: as §1
sequence,measurement,setting,value
ACCTCC,binding signal,FEV,"1.42 fold enrichment (6-mer frequency, TF over GST control)"
same,binding signal,ETV5,"1.43 fold enrichment (6-mer frequency, TF over GST control)"
same,binding signal,HSF1,"1.11 fold enrichment (6-mer frequency, TF over GST control)"
same,binding signal,SPIC,"1.45 fold enrichment (6-mer frequency, TF over GST control)"
same,binding signal,ELF4,"1.44 fold enrichment (6-mer frequency, TF over GST control)"
same,binding signal,ELK4,"1.45 fold enrichment (6-mer frequency, TF over GST control)"
same,binding signal,ETV2,"1.4 fold enrichment (6-mer frequency, TF over GST control)"
same,binding signal,ELF3,"1.14 fold enrichment (6-mer frequency, TF over GST control)"
same,binding signal,CRX,"1.08 fold enrichment (6-mer frequency, TF over GST control)"
